# Screening data: PubChem BioAssay, several laboratories
# EBV LMP1 NFkB = EBV LMP1-driven NF-kappaB luciferase reporter inhibitors, primary screen, cell-based, luminescence, single point | 350,000 tested, 0.69% active | inhibition, % at 12.5 µM | LMP1-induced NF-kappaB luciferase reporter cells; in the data active means inhibition above about 41%;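 further: 0% = neutral control wells and 100% = reference inhibitor control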
# HSF1 inh = HSF1 inhibitors in luciferase reporter cells, primary screen, cell-based, NIH3T3, luminescence. 300,000 tested, 0.77% active. AID 2098, 2009. NIH3T3-HGL HSE-luciferase, MG132-induced, luminescence 8 h; active compounds read low. activity change, negative = inhibition, % at 7.5 µM (by protocol);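 active means more than half of replicate wells show activity change below -50%, luminescence cut by over half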;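 further: luciferase reports HSF-1 transcriptional activity via heat shock element; 0% = median of DMSO wells and -100% = zero luminescence signal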
# TROY NFkB inh = inhibitors of TROY-driven NF-kB signaling, primary screen, Q293 LMP1-TROYcd cells, NF-kB luciferase, uHTS; Q293 LMP1-TROYcd NF-kB luciferase reporter, 4 h; inhibition, % at 10 µM; 360,000 tested, 0.98% active;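 active means compounds whose plate-normalised and pattern-corrected inhibition of the luciferase reporter signal at the single screening dose is 50% or more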
# HSP90 refold inh = HSP90 inhibitors, primary screen, cell lysate, luminescence | Rabbit reticulocyte lysate, luciferase refolding luminescence, 3 h | inhibition, % at 5.6 µM | 290,000 tested, 0.91% active | AID 1789, 2009;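 active means inhibition above the screen-wide mean plus 3 SD, computed separately per campaign, cut at about 16% in these data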;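 further: 0% = DMSO wells and 100% = 60 µM geldanamycin wells; inhibitors lower the luminescence because luciferase stays unfolded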
# HSF1 activator = HSF-1 activators, primary screen, NIH3T3-HGL cells, MG132 stress, luminescence, single point; NIH3T3-HGL HSF-1 luciferase reporter, 8 h; 100% = twice DMSO control signal; 300,000 tested, 1.7% active; AID 504408, 2011; activation, % at 9 µM;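 active means mean replicate activation of at least 50% with a set share of replicates each reaching 50%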;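 further: 0% = median of the neutral control wells and 100% = twice that signal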
# TWEAK-Fn14 inh = inhibitors of TWEAK-Fn14 signaling, primary screen, luciferase reporter cells, uHTS. inhibition, % at 10 µM. TWEAK-stimulated Fn14 reporter cells, luciferase luminescence, 8 h. 360,000 tested, 2% active; in the data active means inhibition above about 50%
# An asterisk follows results filed as active; x = no result shown. Rows were chosen to be rich in hits. Some 4.7% of all compounds tested hit in one or more screens of this group.
SMILES,EBV LMP1 NFkB,HSF1 inh,TROY NFkB inh,HSP90 refold inh,HSF1 activator,TWEAK-Fn14 inh
O=C(Nc1ccc(F)c(F)c1)C1CCCCC1,49*,x,-3,x,x,-12
CCC(C)NC(=O)c1ccc2c(Cl)c3c(nc2c1)CCC3 (stereo not given),-8,6,-62,-1,40,-6
COc1cc(OC)c(C(=O)Nc2cc(S(=O)(=O)N3CCOCC3)ccc2N2CCOCC2)cc1OC,5,x,-5,x,x,-27
COc1cc(N)ccc1Nc1c2ccccc2nc2ccccc12,x,x,-8,x,x,-29
COc1ccc(-c2csc(N3C(=N)SCC3=O)n2)cc1,-25,10,38,0,10,65*
COC(=O)c1cc(Br)c(=O)n(Cc2ccco2)c1,3,0,x,2,7,78*
CCCC(=O)NC1=C(Cl)C(=O)c2ccccc2C1=O,-7,91*,20,x,91*,15
CC1(C)CC(N2CCC(=O)N(C3CC(C)(C)NC(C)(C)C3)C2)CC(C)(C)N1,2,1,x,3,-14,80*
COC(=O)[C@]12CCCCC=C1N(Cc1cccc3ccccc13)C(=O)[C@H](CC(=O)NCc1cccc(C(F)(F)F)c1)C2,x,x,9,x,x,4
CCCCCCn1cc(CN2CC(N(C)CC)CS2(=O)=O)nn1 (stereo not given),x,x,-1,x,x,-15
On1c(-c2ccccc2)nc2ccc(Cl)cc21,-15,32,-35,-2,54*,2
COC(=O)c1c(C)oc2ccc(N(C(=O)c3ccncc3)S(=O)(=O)c3ccc4ccccc4c3)cc12,8,-2,53*,3,4,57*
O=C(Nc1nc2ccccc2[nH]1)c1cccs1,-1,38,-21,9,55*,45
Cc1ccc([C@H]2N[C@]3(CCCN(Cc4cccn4C)C3=O)[C@H]3C(=O)N(C)C(=O)[C@@H]23)cc1,1,x,-5,x,x,29
Cc1cccc(NC(=O)COC(=O)CN2C(=O)c3ccccc3C2=O)c1,-1,x,10,x,x,3
CCc1nc(SCC(=O)c2ccc(Cl)s2)c2oc3ccccc3c2n1,-12,35,-9,1,84*,-22
O=[N+]([O-])c1cccc(S(=O)(=O)N2CCN(c3ccccn3)CC2)c1,-5,13,9,-1,33,60*
Cc1ccc(C)c(N2CCN(CCN3CCCCC3)CC2)c1,-6,-57*,-2,-2,-63,9
CC(C)CN1CCC(CN2CCNC(=O)C2=O)CC1,9,x,10,x,x,-8
COc1ccc(C(CNC(=O)C(CCSC)NC(=O)c2ccccc2Cl)N2CCCCC2)cc1 (stereo not given),71*,x,5,x,x,13
Cc1ccccc1N=Nc1ccc(O)c2ncccc12,44*,66,-11,-1,89*,-57
O=C(c1cccc(S(=O)(=O)NCc2ccccc2)c1)N1CCN(c2ccccc2Cl)CC1,-3,x,11,x,x,9
C[C@H](CO)N1C[C@H](C)[C@H](CN(C)C(=O)Nc2ccccc2)OCc2cnnn2CCCC1=O,-2,x,5,x,x,-2
O=C(Nc1ncnc2c1C(c1ccccc1)c1c(ccc3ccccc13)O2)c1ccccc1 (stereo not given),-3,x,13,x,x,54*
CCCCCC(=O)N1C[C@@H](O)[C@H](n2cc(COC(=O)c3ccccc3)nn2)C[C@@H]1c1ccc(Cl)cc1,1,x,7,x,x,9
SMILES,EBV LMP1 NFkB,HSF1 inh,TROY NFkB inh,HSP90 refold inh,HSF1 activator,TWEAK-Fn14 inh
Clc1ccccc1CNCc1ccc2c(c1)OCO2,-3,x,-60,x,x,-49
CCN(CC)S(=O)(=O)c1ccc(C(=O)OCC(=O)N2CCOCC2)cc1,1,-4,-11,-2,3,0
COC(=O)c1nn(-c2ccc3c(c2)OCO3)cc1O,-13,15,-22,9,26,29
Cc1ccc(NC(=O)c2ccccc2NS(=O)(=O)c2ccc(F)cc2)cc1S(=O)(=O)N1CCCCC1,20,-2,60*,-4,-4,72*
O=C(O)c1cc(O)ccc1NC(=O)C(c1ccccc1)c1ccccc1,9,-9,61*,-1,4,110*
COc1ccc2ccccc2c1/C=N\NC(=O)c1cccnc1,x,-4,-11,x,-5,-5
Cc1ccccc1CN1CCN(C(=O)c2ccc(F)cc2)CC1,-7,-63*,-3,2,-70,-13
Cc1ccc(Cn2c(C(C)Nc3nc(-c4ccc(Cl)c([N+](=O)[O-])c4)cs3)nc3cc(C(F)(F)F)ccc32)cc1 (stereo not given),-4,-4,-1,x,-18,8
COc1cccc(NC(=O)CSc2nc3n[nH]c(C)c3c(=N)n2-c2cccc(OC)c2)c1,1,7,8,0,18,34
Cc1nn(C)cc1/C=C/C(=O)c1ccccc1,-29,4,-16,1,25,39
OC[C@@H]1CN(Cc2ccncc2)C[C@H](n2cnc3c(N4CCOCC4)ncnc32)O1,x,x,-11,x,x,6
CCOC(=O)c1c(N)sc2c(O)c(Br)ccc12,-12,-94*,-21,-4,-95,4
CCCCNC(=O)C1c2ccccc2OCC(=O)N1CC(F)(F)F (stereo not given),x,x,4,x,x,-6
Cc1cc2ncc(-c3ccc(Cl)cc3)cn2n1,-7,20,-53,1,24,-6
COc1cccc(N2CCN(CC(=O)Nc3nnc(-c4ccccc4)s3)CC2)c1,14,5,29,3,-7,55*
Cc1ccc(NC(=O)COc2ccccc2[N+](=O)[O-])nc1,10,14,43,9,41,58*
Cc1ccc(OCCNC(=O)/C=C/c2ccco2)cc1C,-13,3,6,-4,7,4
COC(=O)C1(C(=O)OC)C/C=C\CN(S(=O)(=O)c2ccccc2[N+](=O)[O-])CC1,x,x,-8,x,x,3
COc1ccc(C(c2c(NC(=O)c3ccco3)sc(C)c2C)N2CCOCC2)cc1 (stereo not given),17,x,52*,x,x,83*
O=C(N/N=C/c1ccc(Cl)cc1Cl)c1cccc(F)c1,-32,29,-8,1,56*,-11
CCN(CC)c1ncnc2c1ncn2[C@H]1CN(Cc2ccc(F)cc2)C[C@@H](CO)O1,x,x,2,x,x,-44
CC1=C(C(=O)N(C(C)C)C(C)C)CC(CC(=O)NC2CC2)C(=O)N1Cc1ccc(F)cc1 (stereo not given),x,x,-2,x,x,9
COc1cccc(-c2cc3nc(NCc4ccc(C)cc4C)n(C)c(=O)c3s2)c1,x,x,-7,x,x,45
